# Measured values reported in PubChem BioAssay (NCATS).
# Inconclusive results are not listed. Unmarked numbers belong to inactive results. Calls come from the whole dose curve; as a rule, active = well fitted inhibition curve with a large enough effect; inconclusive = small, poorly fitted or top-dose-only effect; inactive = no such curve, though single readings can be large or run the other way.
# Biological target: Retinaldehyde dehydrogenase 3 (Homo sapiens) (UniProt P47895)
# Experiment: qHTS for Inhibitors of the Aldehyde Dehydrogenase Family (ALDH1A3) Primary screen (AID 2061315);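 note: plate controls were DMSO vehicle for no effect and reference inhibitor for full effect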
# Conditions: ALDH inhibition qHTS; series mostly up to 56 µM; activity change, negative = inhibition: at the top concentration
row,SMILES,"activity change, negative = inhibition"
1,CCCC1=CC2=C(CO1)C(=O)C(C)(OC(=O)c1c(C)cc(OC)cc1O)C(O)C2 (stereo not given),-14.4% [at 28 µM]
2,CCCCCOC(=O)Nc1nc(=O)n(C2O[C@H](C)[C@@H](O)[C@H]2O)cc1F (stereo not given in full),-10.5%
3,C=CC(C)(O)CC/C=C(\C)C(=O)O[C@@H]1[C@@H](O)[C@H](OC(C)(C=C)CC/C=C(\C)C(=O)O[C@@H]2O[C@H](CO)[C@@H](O)[C@H](O)[C@H]2O)O[C@H](CO)[C@H]1OC(=O)/C(C)=C/CCC(C)(O)C=C (stereo not given in full),10.9% [at 16.9 µM]
4,COC(C(=O)N1Cc2[nH]nc(NC(=O)c3ccc(N4CCN(C)CC4)cc3)c2C1)c1ccccc1 (stereo not given),9.86%
5,O=C(O)Cc1cn([C@@H]2O[C@H](CO)[C@@H](O)[C@H](O)[C@H]2O[C@@H]2O[C@H](CO)[C@@H](O)[C@H](O)[C@H]2O)c2ccccc12,-11.2% [at 28 µM]
6,CC1(CCC(=O)O)C(=O)C=CC23CC4CC(OC4(C)C2O)C13 (stereo not given),19.1%
7,CCC(C)C(=O)OC12C(OC(C)=O)C(C)C3(O)C(C=C(CO)CC4(O)C(=O)C(C)=CC43)C1C2(C)C (stereo not given),15.1% [at 28 µM]
8,N#CC1C(=O)N=C(c2cc(Cl)ccc2O)C=C1c1cc(OCc2ccccc2)cc(OCc2ccccc2)c1 (stereo not given),6.75%
9,Cc1cn2c(N)c(Cl)cc(C(=O)NCC3CCN(CC(C)C)CC3)c2n1,2.36%
10,COC(=O)[C@]1(C)CCC[C@@]2(C)[C@@H]3CC[C@@H]4C[C@@]3(CC[C@@H]21)C[C@H]4C(=O)O,1.38%
11,CC1CCC2(C)CCC3(C)C(=CCC4C5(C)CCC(O)C(C)(C(=O)O)C5CCC43C)C2C1C (stereo not given),-2.09% [at 28 µM]
12,O=S(=O)(O)c1ccc(Nc2ncnc3c2ncn3[C@@H]2O[C@H](CO)[C@@H](O)[C@H]2O)cc1,-14.7%
13,CC(=O)OC1C(O)C2C(C)C3=CC(=O)OC3(O)CC2C2(C)CCCC(C)(CO)C12 (stereo not given),4.94% [at 28 µM]
14,C=C(C(=O)O)[C@@H]1CC[C@@]2(C)CC[C@@H](O)C(=C)C2C1 (stereo not given in full),-11%
15,CC(=O)C12OC(C)(C)OC1CC1C3CCC4=CC(=O)C=CC4(C)C3(F)C(O)CC12C (stereo not given),-6.55%
16,C=CC(C)(O)CC/C=C(/C)C(=O)OC1C(OC2OCC(OC3OC(CO)C(O)C(O)C3O)C(OC3OCC(O)C(OC4OC(C)C(O)C(O)C4O)C3O)C2O)COC(OC(=O)C23CCC(C)(C)CC2C2=CCC4C5(C)CCC(OC6OC(CO)C(OC7OC(CO)C(O)C(OC8OCC(O)C(O)C8O)C7O)C(O)C6O)C(C)(C)C5CCC4(C)C2(C)CC3O)C1O (stereo not given),8.04% [at 11.2 µM]
17,COC(=O)C[C@H]1C(C)(C)[C@H](OC(=O)c2ccccc2)C2CC3=C4CC(=O)O[C@@H](c5ccoc5)[C@]4(C)CCC3[C@@]1(C)C2=O (stereo not given in full),16% [at 28 µM]
18,O=C(CCCCc1ccc2ccccc2c1)C(F)(F)F,-16.7% [at 114 µM]
19,N#Cc1ccc(Nc2nc(-c3ccc(O)cc3O)cs2)cc1C(F)(F)F,11.2%
20,COC(=O)C1=COC(OC2OC(CO)C(O)C(O)C2O)C2C(C)C(OC(=O)/C=C/c3ccc(O)cc3)C(O)C12 (stereo not given),5.45% [at 28 µM]

row,SMILES,"activity change, negative = inhibition"
1,Cc1ccc(S(=O)(=O)n2ccc(-c3c(-c4ccc(Cl)cc4)noc3C)n2)cc1,2.4%
2,COc1cc(C2Oc3c(O)cc(CCCO)cc3C2CO)ccc1O[C@H]1O[C@H](C)[C@@H](O)[C@H](O)[C@@H]1O (stereo not given in full),-7.33% [at 28 µM]
3,C/C=C(/C)C(=O)O[C@@H]1C[C@@H](OC(=O)/C(C)=C\C)[C@@]2(C)C3C(=O)C=C(C)C2C3C1(C)C,10.8% [at 28 µM]
4,CN1c2ccccc2C(=O)N2CCC3c4ccccc4NC3C21 (stereo not given),7.6%
5,C/C=C/C=C/C=C/C(=O)O[C@@H]1[C@@H](OC)C2=C(C(=O)N(C(C)C(=O)O)C2)[C@@]2(C)CCCC(C)(C)[C@H]12 (stereo not given in full),-6.8% [at 28 µM]
6,Cc1cnc(NC(=O)Nc2cc(Br)c(C)cc2OCC2CNCCO2)cn1 (stereo not given),-4.74%
7,CC1=CC23[C@H](C=C(C(=O)O)[C@@H]2COC(=O)[C@]3(O)CO)[C@@H]1C (stereo not given in full),-11.6%
8,N#CCc1ccc(O)cc1O[C@@H]1O[C@H](CO)[C@@H](O)[C@H](O)[C@H]1O,-0.815%
9,Nc1ncnc2c1nc(Cl)n2C1OC2COP(=O)(O)OC2C1O (stereo not given),-14.3%
10,OC[C@H]1O[C@@H](O[C@H]2[C@H](OCc3ccccc3)O[C@H](CO[C@@H]3OC[C@@H](O)[C@H](O)[C@H]3O)[C@@H](O)[C@@H]2O)[C@H](O)[C@@H](O)[C@@H]1O,-21.5% [at 28 µM]
11,CN(CC1(C)CCCO1)S(=O)(=O)c1ccc(Cl)c(S(N)(=O)=O)c1 (stereo not given),-17.5%
12,CC(=O)O[C@H]1C[C@H](OC(C)=O)[C@]2(C)[C@H](CC[C@@]34O[C@@H]3C3=C(C)C(=O)O[C@@H]3C[C@H]42)C1(C)C,-11.6% [at 28 µM]
13,C[C@@H]1C(=O)O[C@H](C)[C@H]1CC(=O)[C@](C)(O)[C@H]1CC[C@@]2(O)C3=CC(=O)[C@@H]4C[C@@H](O)[C@@H](O)C[C@]4(C)C3CC[C@]12C (stereo not given in full),-16.7% [at 28 µM]
14,COCC1OC(OC(C)(C)C2CCC3(C)C=C(C4CCC5C4(C)CC(O)C4OC(C(C)(C)OC6OC(CO)C(O)C(O)C6NC(C)=O)CCC45C)CCC3O2)C(NC(C)=O)C(O)C1O (stereo not given),4.55% [at 16.9 µM]
15,C[C@H](CCC(=O)O)[C@H]1CC[C@H]2[C@@H]3C[C@H](O)[C@@H]4C[C@H](O)CC[C@]4(C)[C@H]3CC[C@]12C,7.13%
16,C=CC1(C)CC2=CCC3C(C)(C(=O)O)CCCC3(C)C2CC1OC(C)=O (stereo not given),8.87%
17,CCC(CC)(NC(=O)C(C)C)C(=O)N[C@@H](CCCN=C(N)N)C(=O)NC1(C(=O)NC(c2ccc(F)cc2)c2ccc(F)cc2)CCCC1,-6.99%
18,O=C(c1ccc(OC(F)F)c(C#Cc2ccccn2)c1)N1Cc2cccnc2C1,-11.2%
19,Cc1cccc(Nc2cc(Cl)nc(SCC(=O)O)n2)c1C,10.2%
20,CC(C)/C=C1/NC(=O)C(C(C)C)n2c1nc1c(O)cccc1c2=O (stereo not given),4.61%
